# Source: PubChem BioAssay
# Where “and” joins values, the source holds several entries; their conditions need not be identical. Equal values may be shown once. Results filed as inconclusive are left out. Calls of active or inactive are those of the source.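 How the source made its calls, unless noted: active means normalized viability below 100% at a tested concentration; inactive means the rest.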
# Key:
# [1] = viability loss in pontine glioma line – cell-based, SU-DIPG-XXV, MIPE5.0, CellTiter-Glo, qHTS, dose response (AID 1347065; cut-off not given, nearly all actives have AC50 up to about 26 µM;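 further: cells exposed to compound for 48 hours before ATP readout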); conditions: CellTiter-Glo ATP luminescence
# [2] = SU-DIPG-VI glioma cell viability, MIPE4.0 library, CellTiter-Glo luminescence, qHTS (AID 1347066; cut-off not given, nearly all actives have AC50 up to about 30 µM;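 further: cells exposed to compound for 48 hours before readout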); conditions: CellTiter-Glo ATP luminescence
# [3] = JHH-DIPG-1 glioma cell viability, MIPE5.0 library, CellTiter-Glo luminescence, qHTS (AID 1347067; cut-off not given, nearly all actives have AC50 up to about 26 µM;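 further: cells exposed to compound for 48 hours before readout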); conditions: JHH-DIPG-1 glioma viability, CellTiter-Glo ATP luminescence
# [4] = SU-DIPG-XXV glioma cell viability, MIPE5.0 library, qHTS (AID 1347068; cut-off not given, nearly all actives have IC50 up to about 30 µM;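 on IC50: cells exposed to compound for 48 hours before viability readout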)
# [5] = sensitizers of A549 cells to miR-34 induction, primary screen, imaging, A549 dox-inducible miR-34, nuclei and caspase counts (AID 1347080;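 active means compounds whose cell count with miR-34 switched on is under 0.7 times the count with it off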); conditions: A549 miR-34 inducible, Hoechst nuclei count, 48 h
# [6] = phospholipid biosynthesis inhibitors in animal cells, primary screen, cell-based, LOPAC library, screen 4 (AID 1347384; call rule not given here); conditions: phospholipid biosynthesis inhibition screen, at 10 µM
# [7] = survival rescue of mitochondrial mutant cells in low glucose, primary screen, MELAS cybrids, Rieske KO mouse fibroblasts, CellTiter-Glo (AID 1508586;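 active means mean z-score across replicates of 1.96 or higher in either the MELAS or the Rieske mutant cell line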;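 further: z relative to plate mean and SD of compound and empty wells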)
# [8] = target: NAD(+) hydrolase SARM1 (Homo sapiens) (UniProt Q6SZW1); assay: SARM1 TIR NADase inhibitors, cell lysate, NAD-Glo luminescence (AID 1508614;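 active means compound whose remaining NAD level is above about 45 nM, limit read from the data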); conditions: SAM-TIR HEK293T lysate NADase, at 1 µM, stronger effect = higher value
# [9] = target: Mitogen-activated protein kinase 7 (Homo sapiens) (UniProt Q13164); assay: ERK5 transactivation activators in reporter cells, primary screen, cell-based, HTS (AID 1508626;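 active means luciferase signal above three times the same-plate solvent-only control wells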;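 further: luciferase driven by Gal4-ERK5 fusion binding five Gal4 sites before minimal TATA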); conditions: HeLa Gal4-ERK5 transactivation, 18 h, at 5 µM, stronger effect = higher value
# [10] = viability rescue of complex I mutant cybrids, primary screen, cell-based, galactose medium, ATP luminescence (AID 1645843;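 active means z-score of at least 1.8 in each of two replicates, scored against plate mean and spread of sample wells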;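 further: positive z means more ATP and so rescue of galactose-driven cybrid death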); conditions: complex I mutant cybrid cells, 72 h, stronger effect = higher value
# [11] = inhibitors of Cryptococcus chitosan production, flow cytometry, Cibacron Brilliant Red staining (AID 1347148; call rule not given here;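 further: compound exposure lasted three days at 37 degrees C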); conditions: Cryptococcus neoformans chitosan, stronger effect = lower value; at 10 µM unless noted
# [12] = modifiers of HSF1 nuclear foci, imaging, Selleck Cancer Library (AID 1347162; in the data active means plate-normalised HSF1 focus index below about 0.46); conditions: human cells, at 10 µM; SSMD: measured here: HSF1 foci SSMD mean; cell count: measured here: cell number; plate-normalised HSF1 focus index: stronger effect = lower value
# [13] = ovarian cancer cell viability with rucaparib, profiling panel, oncology-focused library, rucaparib conditional (AID 1508598); conditions: patient-derived ovarian cancer cells, CellTiter-Glo viability, 144 h, stronger effect = lower value
# [14] = stronger effect = lower value, cell number ratio, induced over uninduced
# [15] = measured here: relative caspase fold change +Dox/-Dox
# [16] = measured here: total cells with miR-34 induction, stronger effect = lower value
# [17] = measured here: total cells without miR-34 induction
# [18] = MELAS cybrid survival, CellTiter-Glo 48 h, stronger effect = higher value
# [19] = Rieske KO mouse fibroblast survival, CellTiter-Glo 72 h
# Chain of NAD(+) hydrolase SARM1 (Homo sapiens) (Q6SZW1 whole entry, looked up, the tested form may be a part): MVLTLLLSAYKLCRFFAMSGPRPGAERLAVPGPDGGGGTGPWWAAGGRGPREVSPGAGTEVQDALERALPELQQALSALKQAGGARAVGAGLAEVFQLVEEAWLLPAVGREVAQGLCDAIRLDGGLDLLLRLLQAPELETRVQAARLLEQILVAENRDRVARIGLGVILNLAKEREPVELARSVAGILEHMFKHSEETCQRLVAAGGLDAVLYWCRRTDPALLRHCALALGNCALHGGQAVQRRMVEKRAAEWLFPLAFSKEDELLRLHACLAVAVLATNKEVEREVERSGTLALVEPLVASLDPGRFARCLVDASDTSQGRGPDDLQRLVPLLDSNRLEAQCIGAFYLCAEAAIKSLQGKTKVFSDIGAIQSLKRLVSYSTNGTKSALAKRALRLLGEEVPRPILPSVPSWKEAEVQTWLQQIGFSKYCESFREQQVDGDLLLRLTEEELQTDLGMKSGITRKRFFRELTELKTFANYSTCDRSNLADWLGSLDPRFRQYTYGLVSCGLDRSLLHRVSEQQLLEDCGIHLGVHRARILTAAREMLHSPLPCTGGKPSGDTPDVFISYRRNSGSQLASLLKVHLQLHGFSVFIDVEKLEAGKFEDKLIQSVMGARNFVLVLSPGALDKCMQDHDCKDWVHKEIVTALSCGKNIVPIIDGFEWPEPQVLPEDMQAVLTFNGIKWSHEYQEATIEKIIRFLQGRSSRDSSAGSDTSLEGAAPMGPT
# Chain of Mitogen-activated protein kinase 7 (Homo sapiens) (Q13164 whole entry, looked up, the tested form may be a part): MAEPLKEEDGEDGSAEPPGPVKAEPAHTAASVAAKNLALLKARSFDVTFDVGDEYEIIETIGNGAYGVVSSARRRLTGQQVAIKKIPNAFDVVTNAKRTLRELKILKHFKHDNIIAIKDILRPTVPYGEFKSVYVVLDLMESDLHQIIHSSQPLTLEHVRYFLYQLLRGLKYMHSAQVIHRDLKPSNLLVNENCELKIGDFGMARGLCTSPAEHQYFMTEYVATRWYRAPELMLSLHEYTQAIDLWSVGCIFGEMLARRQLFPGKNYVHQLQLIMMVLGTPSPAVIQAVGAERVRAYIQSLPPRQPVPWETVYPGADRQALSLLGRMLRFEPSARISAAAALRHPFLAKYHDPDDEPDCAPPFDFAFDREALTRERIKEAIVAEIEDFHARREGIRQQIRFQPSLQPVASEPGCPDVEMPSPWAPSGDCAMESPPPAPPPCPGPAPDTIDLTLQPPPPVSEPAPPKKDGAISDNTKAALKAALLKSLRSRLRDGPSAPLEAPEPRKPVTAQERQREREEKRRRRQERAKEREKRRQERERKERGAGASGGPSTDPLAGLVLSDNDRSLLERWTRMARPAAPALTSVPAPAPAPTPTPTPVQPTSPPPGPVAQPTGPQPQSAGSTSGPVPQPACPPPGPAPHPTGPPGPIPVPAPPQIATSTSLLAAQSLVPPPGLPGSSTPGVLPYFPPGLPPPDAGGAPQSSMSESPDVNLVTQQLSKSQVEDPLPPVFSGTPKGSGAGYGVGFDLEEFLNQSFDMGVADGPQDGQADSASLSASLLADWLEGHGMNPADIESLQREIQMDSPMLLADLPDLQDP
smiles,measurement,setting,value
O=C(Nc1ccc([N+](=O)[O-])cc1Cl)c1cc(Cl)ccc1O,AC50,[1],1.18 µM (active)
same,AC50,[2],0.59 µM (active)
same,AC50,[3],0.833 µM (active)
same,IC50,[4],1.32 µM (active)
same,fold change,[5]; [14],0.851 (inactive) and 1.03 (inactive) and 1.1 (inactive)
same,fold change,[5]; [15],0.641 and 1.64 and 2.16
same,cell count,[5]; [16],1500 and 2060 and 8890
same,cell count,[5]; [17],1770 and 2000 and 8060
same,outcome,[6],active
same,z-score,[7]; [18],-1.03 (inactive)
same,z-score,[7]; [19],-0.036
same,remaining NAD,[8],10 nM (inactive)
same,luciferase signal,[9],24 AU (inactive)
same,z-score,[10],-1.18 (inactive)
NC(=O)c1ncn([C@@H]2O[C@H](CO)[C@@H](O)[C@H]2O)c1O,outcome,[1],inactive
same,outcome,[2],inactive
same,outcome,[3],inactive
same,outcome,[4],inactive
same,fold change,[5]; [14],1.09 (inactive)
same,fold change,[5]; [15],1.07
same,cell count,[5]; [16],10800
same,cell count,[5]; [17],9890
same,outcome,[6],inactive
same,z-score,[10],0.59 (inactive)
C#C[C@]1(O)CC[C@H]2[C@@H]3CCc4cc(OC)ccc4[C@H]3CC[C@@]21C,outcome,[1],inactive
same,outcome,[2],inactive
same,outcome,[3],inactive
same,outcome,[4],inactive
same,fold change,[5]; [14],0.882 (inactive)
same,fold change,[5]; [15],0.717
same,cell count,[5]; [16],9180
same,cell count,[5]; [17],10400
same,z-score,[7]; [18],1.7 (inactive)
same,z-score,[7]; [19],0.807
same,remaining NAD,[8],10 nM (inactive)
same,luciferase signal,[9],80 AU (inactive)
CC1=C(C)C(=O)C(C(CCCCCC(=O)O)c2ccccc2)=C(C)C1=O (configuration not stated),outcome,[1],inactive
same,outcome,[2],inactive
same,outcome,[3],inactive
same,outcome,[4],inactive
same,fold change,[5]; [14],0.907 (inactive)
same,fold change,[5]; [15],0.844
same,cell count,[5]; [16],9450
same,cell count,[5]; [17],10400
same,remaining NAD,[8],10 nM (inactive)
CC1=NN(c2ccccc2)C(=O)C1,outcome,[1],inactive
same,outcome,[2],inactive
same,outcome,[3],inactive
same,outcome,[4],inactive
same,fold change,[5]; [14],0.988 (inactive) and 0.936 (inactive) and 0.929 (inactive)
same,fold change,[5]; [15],0.941 and 1.18 and 0.593
same,cell count,[5]; [16],5320 and 7500 and 8540
same,cell count,[5]; [17],5390 and 8010 and 9190
same,fold fluorescence,[11],4.15 [at 287 µM] (inactive)
same,z-score,[7]; [18],-0.423 (inactive)
same,z-score,[7]; [19],0.67
same,remaining NAD,[8],10 nM (inactive)
same,z-score,[10],1.25 (inactive)
COc1ccnc(CS(=O)c2nc3ccc(OC(F)F)cc3[nH]2)c1OC (configuration not stated),outcome,[1],inactive
same,outcome,[2],inactive
same,outcome,[3],inactive
same,outcome,[4],inactive
same,fold change,[5]; [14],0.948 (inactive) and 0.839 (inactive)
same,fold change,[5]; [15],4.32 and 0.927
same,cell count,[5]; [16],12000 and 8980
same,cell count,[5]; [17],12600 and 10700
same,z-score,[7]; [18],0.74 (inactive)
same,z-score,[7]; [19],-0.32
same,remaining NAD,[8],10 nM (inactive)
same,luciferase signal,[9],56 AU (inactive)
same,z-score,[10],1.18 (inactive)
CCC1(C)CC(=O)NC1=O (configuration not stated),outcome,[1],inactive
same,outcome,[2],inactive
same,outcome,[3],inactive
same,outcome,[4],inactive
same,fold change,[5]; [14],0.975 (inactive) and 0.962 (inactive) and 0.96 (inactive)
same,fold change,[5]; [15],1.24 and 1.03 and 2.35
same,cell count,[5]; [16],10300 and 8160 and 12600
same,cell count,[5]; [17],10600 and 8470 and 13100
same,outcome,[6],inactive
same,z-score,[7]; [18],-0.00472 (inactive)
same,z-score,[7]; [19],-0.121
same,remaining NAD,[8],10 nM (inactive)
same,luciferase signal,[9],64 AU (inactive)
same,z-score,[10],0.235 (inactive)
O=C(O)CCNC(=O)c1ccc(N=Nc2ccc(O)c(C(=O)O)c2)cc1,outcome,[1],inactive
same,outcome,[2],inactive
same,outcome,[3],inactive
same,outcome,[4],inactive
same,fold change,[5]; [14],0.971 (inactive) and 0.94 (inactive) and 0.899 (inactive)
same,fold change,[5]; [15],0.807 and 0.806 and 1.14
same,cell count,[5]; [16],9210 and 7860 and 9290
same,cell count,[5]; [17],9490 and 8360 and 10300
same,z-score,[7]; [18],-1.26 (inactive)
same,z-score,[7]; [19],-1.16
same,remaining NAD,[8],10 nM (inactive)
same,z-score,[10],1.23 (inactive)
COc1cc2c(Nc3ccc(Br)cc3F)ncnc2cc1OCC1CCN(C)CC1,AC50,[1],14.8 µM (active)
same,AC50,[2],20.9 µM (active)
same,AC50,[3],20.9 µM (active)
same,IC50,[4],26.3 µM (active)
same,fold change,[5]; [14],0.896 (inactive)
same,fold change,[5]; [15],1.03
same,cell count,[5]; [16],1750
same,cell count,[5]; [17],1950
same,SSMD,[12],-3.85
same,cell count,[12],4710
same,plate-normalised HSF1 focus index,[12],0.799 (inactive)
same,z-score,[7]; [18],-0.0745 (inactive)
same,z-score,[7]; [19],-0.742
same,viability,"[13]; at 0.000305 µM, OCI-C5x cells, with rucaparib 10 µM, 100% = cells with rucaparib alone",108% (inactive)
same,viability,"[13]; at 0.000305 µM, OCI-C5x cells, without rucaparib",109% (inactive)
same,viability,"[13]; at 0.000305 µM, OCI-P5x cells, with rucaparib 20 µM, 100% = cells with rucaparib alone",82.1% (active)
same,viability,"[13]; at 0.000305 µM, OCI-P5x cells, without rucaparib",95.9% (active)
same,viability,"[13]; at 0.00122 µM, OCI-C5x cells, with rucaparib 10 µM, 100% = cells with rucaparib alone",103% (inactive)
same,viability,"[13]; at 0.00122 µM, OCI-C5x cells, without rucaparib",106% (inactive)
same,viability,"[13]; at 0.00122 µM, OCI-P5x cells, with rucaparib 20 µM, 100% = cells with rucaparib alone",92.5% (active)
same,viability,"[13]; at 0.00122 µM, OCI-P5x cells, without rucaparib",100% (inactive)
same,viability,"[13]; at 0.00488 µM, OCI-C5x cells, with rucaparib 10 µM, 100% = cells with rucaparib alone",122% (inactive)
same,viability,"[13]; at 0.00488 µM, OCI-C5x cells, without rucaparib",111% (inactive)
same,viability,"[13]; at 0.00488 µM, OCI-P5x cells, with rucaparib 20 µM, 100% = cells with rucaparib alone",87.8% (active)
same,viability,"[13]; at 0.00488 µM, OCI-P5x cells, without rucaparib",104% (inactive)
same,viability,"[13]; at 0.0195 µM, OCI-C5x cells, with rucaparib 10 µM, 100% = cells with rucaparib alone",110% (inactive)
same,viability,"[13]; at 0.0195 µM, OCI-C5x cells, without rucaparib",118% (inactive)
same,viability,"[13]; at 0.0195 µM, OCI-P5x cells, with rucaparib 20 µM, 100% = cells with rucaparib alone",90.3% (active)
same,viability,"[13]; at 0.0195 µM, OCI-P5x cells, without rucaparib",112% (inactive)
same,viability,"[13]; at 0.0781 µM, OCI-C5x cells, with rucaparib 10 µM, 100% = cells with rucaparib alone",111% (inactive)
same,viability,"[13]; at 0.0781 µM, OCI-C5x cells, without rucaparib",118% (inactive)
same,viability,"[13]; at 0.0781 µM, OCI-P5x cells, with rucaparib 20 µM, 100% = cells with rucaparib alone",88% (active)
same,viability,"[13]; at 0.0781 µM, OCI-P5x cells, without rucaparib",101% (inactive)
same,viability,"[13]; at 0.313 µM, OCI-C5x cells, with rucaparib 10 µM, 100% = cells with rucaparib alone",112% (inactive)
same,viability,"[13]; at 0.313 µM, OCI-C5x cells, without rucaparib",113% (inactive)
same,viability,"[13]; at 0.313 µM, OCI-P5x cells, with rucaparib 20 µM, 100% = cells with rucaparib alone",83.3% (active)
same,viability,"[13]; at 0.313 µM, OCI-P5x cells, without rucaparib",103% (inactive)
same,viability,"[13]; at 1.25 µM, OCI-C5x cells, with rucaparib 10 µM, 100% = cells with rucaparib alone",111% (inactive)
same,viability,"[13]; at 1.25 µM, OCI-C5x cells, without rucaparib",116% (inactive)
same,viability,"[13]; at 1.25 µM, OCI-P5x cells, with rucaparib 20 µM, 100% = cells with rucaparib alone",78.7% (active)
same,viability,"[13]; at 1.25 µM, OCI-P5x cells, without rucaparib",102% (inactive)
same,viability,"[13]; at 5 µM, OCI-C5x cells, with rucaparib 10 µM, 100% = cells with rucaparib alone",55.4% (active)
same,viability,"[13]; at 5 µM, OCI-C5x cells, without rucaparib",51.8% (active)
same,viability,"[13]; at 5 µM, OCI-P5x cells, with rucaparib 20 µM, 100% = cells with rucaparib alone",43.9% (active)
same,viability,"[13]; at 5 µM, OCI-P5x cells, without rucaparib",78.9% (active)
